According to PubChem BioAssay AID1851 (National Center for Advancing Translational Sciences (NCATS), 2009):
In all, about 16,000 compounds went through this assay and about 5,800 (36%) were called active. Inconclusive results (about 23%) are left out. Calls come from the whole dose curve; as a rule, active = well fitted curve in the direction sought with a large enough effect; inconclusive = small, poorly fitted or top-dose-only effect, or effect the other way; inactive = no such curve, though single readings can be large or run the other way. This is one part of the list.

target: Cytochrome P450 2C19 (Homo sapiens) (UniProt P33261); assay: Cytochrome panel assay with activity outcomes; settings: recombinant CYP, pro-luciferin dealkylation, luminescence, p450-cyp2c19; series mostly up to 57.1 µM; activity, negative = inhibition: at the top concentration
% is set by controls: 0 for no effect and ±100 for the full control effect.

Cytochrome P450 2C19 (Homo sapiens), sequence (P33261 whole entry, looked up): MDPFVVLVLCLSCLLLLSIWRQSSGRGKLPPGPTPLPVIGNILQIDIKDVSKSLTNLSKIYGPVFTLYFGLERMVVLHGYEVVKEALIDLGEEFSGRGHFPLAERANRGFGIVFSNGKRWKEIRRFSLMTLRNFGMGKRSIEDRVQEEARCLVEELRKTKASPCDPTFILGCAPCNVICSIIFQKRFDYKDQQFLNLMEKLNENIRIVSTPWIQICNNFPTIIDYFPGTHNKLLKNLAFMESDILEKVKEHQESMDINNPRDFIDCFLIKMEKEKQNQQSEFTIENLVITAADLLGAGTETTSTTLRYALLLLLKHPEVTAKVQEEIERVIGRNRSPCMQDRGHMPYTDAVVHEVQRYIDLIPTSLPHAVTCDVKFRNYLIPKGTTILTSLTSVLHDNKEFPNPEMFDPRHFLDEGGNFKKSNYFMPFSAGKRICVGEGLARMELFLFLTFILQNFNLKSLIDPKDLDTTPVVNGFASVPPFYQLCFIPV

SMILES | activity, negative = inhibition | AC50
COC(=O)[C@@]1(Cc2ccc(OC)cc2)[C@H]2c3cc(C(=O)N4CCCC4)n(Cc4ccc(Cl)c(C(F)(F)F)c4)c3C[C@H]2CN1C(=O)c1ccccc1 | -43.7% (inactive) | –
CCCCC1=NN2C(=N)CC(=O)N=C2S1 | 21.6% (inactive) | –
CCOC(=O)c1oc2ccccc2c1NC(=O)c1cc(OC)cc(OC)c1 | – | 25.1 µM (active)
NN(CC(=O)O)CC(=O)O | 14.5% [at 11.4 µM] (inactive) | –
NS(=O)(=O)c1cc2c(cc1C(F)(F)F)N[C@H](Cc1ccccc1)NS2(=O)=O | -20.3% [at 25.6 µM] (inactive) | –
CCCN1CCC(=NNC(=O)c2ccc(Br)o2)CC1 | – | 25.1 µM (active)
O=C(N/N=C\c1cccc(O)c1)c1ccncc1 | -1.11% [at 11.4 µM] (inactive) | –
COc1cc(OC)cc(C(=O)Nc2ccccc2C(=O)N2CCCC2)c1 | – | 28.2 µM (active)
C=CCn1c(C(C)NC(=O)c2ccccc2)n[nH]c1=S (centres undefined) | – | 5.01 µM (active)
CN(C)Cc1ccccc1-c1cc(NCc2ccccc2)ncn1 | – | inactive
CC(=O)OC[C@@H]1O[C@@H](O/N=C2/C[C@@H](O)[C@@H](O)[C@@H]3[C@@H]4C(=O)N(c5cccc(Oc6ccccc6)c5)C(=O)[C@H]4CC[C@@H]23)[C@H](OC(C)=O)[C@H](OC(C)=O)[C@@H]1OC(C)=O | -22% [at 11.4 µM] (inactive) | –
Cc1ccc(/C=C/C(=O)NC(=S)Nc2ccccc2C(=O)NC2CCCCC2)cc1 | – | 14.1 µM (active)
Cn1c(SC2CCCCC2=O)nnc1-c1ccncc1 (centres undefined) | – | 7.08 µM (active)
CC(=O)Nc1ccc(N2CCCCC2)c(C(=O)Nc2cccc(C)c2)c1 | – | 20 µM (active)
O=C(CCc1ccccc1)NCc1cccnc1 | – | 25.1 µM (active)
COc1cccc(-c2cc(C(=O)N/N=C/c3ccc(OC)c(COC(C)=O)c3)c3ccccc3n2)c1 | – | 2.51 µM (active)
CCOC(=O)c1c(NC(C)=O)sc2c(OC)cccc12 | -21.9% (inactive) | –
Cc1c2c(nc3ccccc13)-c1cccc(=O)n1C2 | – | inactive
CC(C)NC(=O)N1CCC2(CC1)CCN(C(=O)c1ccco1)CC2 | 18% (inactive) | –
COc1cccc(CNc2ccc3nc(-c4ccc(N)cc4)c(OC)n3n2)c1 | -34.4% (inactive) | –
COc1ccccc1N1CCN(CCCCNS(=O)(=O)c2cccc3c(N(C)C)cccc23)CC1 | – | 0.501 µM (active)
N/N=C1/CC(=O)NC(=O)N1 | -9.46% [at 11.4 µM] (inactive) | –
Cc1cccc(CNc2cc(-c3ccccc3Cl)ncn2)c1 | – | 10 µM (active)
C#CC[N+](CC)(CC)CC#Cc1cccc(Cl)c1 | -10.1% (inactive) | –
